# High-throughput results: PubChem BioAssay, several laboratories
# A selection: hits, their analogues and other compounds. The true share with any hit is near 2%.
# PAX8 reporter = inhibitors of PAX8 transcriptional activity in RMG-I cells | RMG-I TPO-luciferase reporter, SteadyGlo, 24 h | inhibition, % at 12.6 µM | 360,000 compounds, 1.2% hits | AID 652154;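 active = mean replicate inhibition at least 60% with every replicate also reaching 60%; inconclusive = only one of the two criteria is met; inactive = mean below 60% and not all replicates reaching 60%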;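 also: luciferase light reporting Pax8 driven TPO promoter activity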
# LGR2 antag = Drosophila LGR2 receptor signaling inhibition | HEK293 LGR2, CRE-luciferase, bursicon-stimulated, 4 h | inhibition, % at 9.99 µM | 380,000 compounds, 0.35% hits | AID 720647;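 active = drop in luminescence signal, shown as inhibition above about 50% in the replicate tests, limit read from the data, passing the limit was not always enough; inconclusive = probably only some replicates passing the limit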;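 also: agonist challenge used bursicon conditioned medium at about half maximal strength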
# Shn3 inh set2 = reduces Shn3 3'UTR luciferase signal in osteoblasts. Clone20 osteoblast Shn3 3'UTR firefly luciferase, 24 h. inhibition, % at 12.5 µM. 360,000 compounds, 0.52% hits;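 active = mean inhibition of at least 75% with every replicate also reaching 75%; inconclusive = mean inhibition at least 75% but some replicate below; inactive = mean inhibition below 75%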
# EWS-Fli inh = blocks EWS/Fli oncoprotein-driven transcription | A673 NR0B1-luciferase reporter, viability-normalised | inhibition, % at 12.6 µM | 350,000 compounds, 0.67% hits;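 active = mean inhibition of at least 50% after viability correction, with every replicate also passing that limit; inconclusive = mean reaches 50% but only one of two replicates passes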;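 also: firefly luciferase signal divided by Alamar Blue viability fluorescence both relative to DMSO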
# KKLEB cytotox = reduces viability of KKLEB cystic fibrosis airway cells; KKLEB CF airway cells viability, ATPlite luminescence, overnight; hits give low values; cells stimulated with P. aeruginosa culture filtrate; activity change (cytotoxicity), % at 5 µM; 360,000 compounds, 0.36% hits; AID 602141;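 active = corrected activity change at or below -50% at 5 µM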
# CF NFkB block = blocks PAF-induced NF-kB reporter in cystic fibrosis cells | KKLEB NF-kB-GFP reporter, GFP fluorescence overnight | inhibition, % at 5 µM | 360,000 compounds, 0.86% hits | AID 588850;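 active = at least 50% inhibition at 5 µM, scaled per plate between neutral and stimulator controls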;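 also: PAF is a Pseudomonas aeruginosa culture filtrate used as stimulus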
# Numbers stand for hits; . = inactive; ? = inconclusive; / = not tested or not shown.
SMILES,PAX8 reporter,LGR2 antag,Shn3 inh set2,EWS-Fli inh,KKLEB cytotox,CF NFkB block
Cc1ccnc(NC(=O)c2ccc(C(=O)c3ccccc3)cc2)c1,.,55,.,?,.,.
C[C@@H]1C[C@@H]2OC(=O)[C@]3(C)[C@H]2[C@@H](OC3(C)O)[C@]2(C)C(=O)C=C[C@H]12 (stereo partly specified),.,.,.,.,.,.
NC(=O)c1ncn2c(=O)n(CCCl)nnc12,81,.,/,.,/,/
CCOc1ccc(-c2nc(CSCC(=O)NC3CCN(Cc4ccccc4)CC3)c(C)o2)cc1,.,.,.,59,.,.
C[C@@H]1CN([C@@H](C)CO)C(=O)c2cc(-c3cccc(C#N)c3)cnc2O[C@H]1CN(C)Cc1cccnc1,.,.,/,.,/,/
C[C@@H](NC(=O)[C@@H]1[C@@H](CO)[C@@H]2Cn3c(ccc(C4=CCCC4)c3=O)[C@H]1N2C(=O)C1CC1)c1ccccc1,.,.,/,.,/,/
Cc1cc(=O)[nH]c(N/N=C/c2ccccn2)n1,.,.,89,/,.,.
C[C@H]1CN([C@@H](C)CO)C(=O)c2cc(-c3cccc(C#N)c3)cnc2O[C@@H]1CN(C)Cc1cccnc1,.,.,/,.,/,/
CCOc1cc(CNCc2ccccc2)ccc1OCc1ccc(Cl)cc1,.,.,92,.,.,.
CCc1nc2c(c(=O)[nH]1)C1(CCCC1)Cc1ccccc1-2,/,/,.,/,.,.
CC(C)NC(=O)Nc1ccc2c(c1)C(=O)N([C@@H](C)CO)C[C@@H](C)[C@H](CN(C)Cc1ccncc1)OCCCC[C@H](C)O2,.,.,/,/,/,/
C[C@H](CO)N1C[C@H](C)[C@H](CN(C)C(=O)Nc2ccc(F)cc2)OCCCC[C@H](C)Oc2ccc(NC(=O)NC3CCCCC3)cc2C1=O,.,72,/,.,/,/
O=C1/C(=C/c2ccccc2)SC(=S)N1CC(=O)N1CCCCC1c1cccnc1 (stereo unspecified),90.3,.,.,/,.,.
CC(C)(C)OC(=O)NCCCCCNC(=O)c1ncn(Cc2ccccc2)c1C(=O)NCCCCCNC(=O)OC(C)(C)C,74.6,.,.,.,.,.
C[C@@H]1CN([C@H](C)CO)C(=O)c2cc(NC(=O)Nc3ccc4c(c3)OCO4)ccc2O[C@@H](C)CCCCO[C@@H]1CN(C)Cc1ccc(C(F)(F)F)cc1,66,.,/,.,/,/
COc1cc(C2C3=C(COC3=O)Oc3cc4c(cc32)OCO4)cc(OC)c1OC(C)=O (stereo unspecified),80,.,.,55,.,67
CC12N=C3SCC(=O)N3[C@H](c3ccccc3O1)[C@H]2CO[Si](C)(C)C(C)(C)C,.,/,/,.,/,/
COCC(=O)N[C@@H]1C=C[C@@H](CC(=O)NCc2ccccc2OC)O[C@H]1CO,.,.,/,.,/,/
NC(=O)c1cc([N+](=O)[O-])ccc1NCc1ccc(N)cc1,.,.,.,74,.,.
CC(=O)NC1C(O)OC(CO)C(O)C1O (stereo unspecified),.,.,97.1,.,.,.
C[C@@H]1CN([C@H](C)CO)C(=O)c2cc(NC(=O)Nc3ccc(C(F)(F)F)cc3)ccc2O[C@@H](C)CCCCO[C@H]1CN(C)S(=O)(=O)c1ccccc1,96,.,/,.,/,/
C[C@H](CO)N1C[C@H](C)[C@@H](CN(C)Cc2ccc(C(F)(F)F)cc2)Oc2ccc(NS(=O)(=O)c3ccc(Cl)cc3)cc2CC1=O,102,.,/,.,/,/
CC(/C=C\c1ccccc1)=C/C(=O)O,.,.,.,.,.,.
COc1ccc(CN(C)C[C@@H]2OCCCC[C@@H](C)Oc3ccc(NC(=O)Nc4cccc5ccccc45)cc3C(=O)N([C@H](C)CO)C[C@@H]2C)cc1,.,.,/,.,/,/
C[C@@H]1CN([C@H](C)CO)C(=O)c2c(c3ccccc3n2C)-c2ccccc2CO[C@H]1CN(C)Cc1ccc(Oc2ccccc2)cc1,85,.,.,.,.,.
SMILES,PAX8 reporter,LGR2 antag,Shn3 inh set2,EWS-Fli inh,KKLEB cytotox,CF NFkB block
COC/C=C/C1=CC2=CC(=O)C(C)(OC(=O)c3cnc4ccccc4n3)C(=O)C2=CN1CC(C)C (stereo unspecified),/,/,.,/,.,.
CCC(=O)OCC(=O)[C@@]1(OC(=O)CC)[C@@H](C)C[C@H]2[C@@H]3CCC4=CC(=O)C=C[C@]4(C)[C@@]3(Cl)[C@@H](O)C[C@@]21C,.,.,.,.,.,67.4
Fc1ccc(-c2csc3ncnc(N4CCc5ccccc5C4)c23)cc1,70,.,.,.,.,.
CCC(=O)N(C)C[C@@H]1Oc2cc(-c3ccc(OC)cc3)ccc2S(=O)(=O)N([C@@H](C)CO)C[C@@H]1C,.,.,/,.,/,/
C[C@@H]1CN([C@@H](C)CO)C(=O)Cc2cc(NS(=O)(=O)c3ccc(F)cc3)ccc2O[C@H]1CN(C)S(=O)(=O)c1ccc(Cl)cc1,.,.,/,.,/,/
O=[N+]([O-])c1ccc(Sc2cccc3cccnc23)c([N+](=O)[O-])c1,/,.,93.1,.,.,.
COc1ccc(CN(C)C[C@H]2OCCCC[C@@H](C)Oc3ccc(NC(=O)Nc4cccc5ccccc45)cc3C(=O)N([C@@H](C)CO)C[C@H]2C)cc1,.,.,/,?,/,/
CS(=O)(=O)N1N=C(c2cccs2)CC1c1ccccc1O (stereo unspecified),.,.,.,.,.,.
CC(=O)C1CCC2C3CCC4=CC(=O)CCC4(C)C3(Br)C(=O)CC12C (stereo unspecified),.,.,.,.,.,.
CC(C)(C)OC(=O)NCCCCCNC(=O)c1nc[nH]c1C(=O)NCc1ccc(CNC(=O)OC(C)(C)C)cc1,72.5,/,88.9,.,.,.
